# Values quoted from earlier work in PubChem BioAssay AID977611.
# Among all 3,900 compounds or so, about 3,900 (100%) were called active. No cut-off is given here; in the data, nearly all actives have Kd up to about 4200 µM. The set was probably picked from earlier hits. This is one part of the list. Numbered stars: 1 amine (or outer) side, 2 acyl side, 3 side chain; on linkers, the order of the positions; unused ones are H or OH. *1 amine or outer side, *2 acyl side, *3 side chain or, on linkers, in order; H or OH if unused. Where a SMILES comes first, the peptide text is derived from it. Non-standard residues stand in square brackets, D forms with d. Square brackets hold non-standard residues; d marks the D form. Residues, ends and D or L forms follow the SMILES beside them. Peptide text beside a SMILES is read from it. [ ]: non-standard residue; d: D form. X3 = CCCCCC[C@](C)(N[C@@H](O)CN)[C@H](O)N([C@@H](CC(C)C)C(=O)[*:2])[*:1]; X1 = CCCC[C@@](C)(N[*:1])C(=O)[*:2]; Thr(P(OH)3+) = C[C@@H](O[P+](O)(O)O)[C@H](N)C(=O)O; Orn(CH(NH2)2) = NC(N)NCCC[C@H](N)C(=O)O; X4 = CCCCCC[C@](C)(N[*:1])C(=O)[*:2]; X2 = CCCC[C@](C)(N[*:1])C(=O)[*:2]
# Assay: PubChem AID 977611
# Details: PDB protein-ligand complexes, literature Kd
structure (smiles),measurement,setting,value
O[C@@H](CC1c2ccccc2Sc2ccccc21)CN1CCCC1,Kd,"protein: Renin, PDB entry 4gj8",500 µM (active)
Cc1ncc2c(n1)N(C)C(=O)C(=N)C2,Kd,"protein: Caspase-6, PDB entry 4n5d",607 µM (active)
CC[C@H](C)[C@H](NC(=O)CNC(=O)[C@H](CCC(=O)O)NC(=O)CNC(=O)[C@H](CCC(=O)O)NC(=O)[C@H](CCC(=O)O)NC(=O)[C@H](CC(C)C)NC(=O)CNC(=O)[C@H](Cc1ccccc1)NC(=O)[C@H](Cc1c[nH]cn1)NC(=O)[C@H](Cc1ccc(O)cc1)NC(=O)[C@H](CC(=O)O)NC(=O)[C@@H](N)CC(C)C)C(=O)N[C@@H](CCCNC(N)N)C(=O)N[C@@H](CC(=O)O)C(=O)N[C@@H](CC(C)C)C(=O)N[C@@H](Cc1ccccc1)C(=O)N[C@H](C)CC(=O)O,Kd,"protein: The human retinoblastoma tumor suppressor protein (pRb), PDB entry 1o9k",0.34 µM (active)
CC[C@H](C)[C@H](NC(=O)[C@H](CC(C)C)NC(=O)[C@H](Cc1c[nH]cn1)NC(=O)[C@H](CC(=O)O)NC(=O)[C@H](CC(=O)O)NC(=O)[C@H](CCC(=O)O)NC(=O)[C@H](CC(=O)O)NC(=O)[C@@H](NC(=O)[C@H](CC(=O)O)NC(=O)[C@@H](N)CCC(=O)O)[C@@H](C)O[P+](O)(O)O)C(=O)N[C@@H](Cc1ccc(O)cc1)C(=O)N[C@@H](CC(C)C)C(=O)N[C@@H](CCC(=O)O)C(=O)N[C@@H](CCC(=O)O)C(=O)N[C@H](C(=O)N[C@@H](CC(C)C)C(=O)N[C@H](C(=O)N[C@@H](CCCNC(N)N)C(=O)N[C@H](C(=O)O)C(C)C)C(C)C)[C@@H](C)CC (H-ED[Thr(P(OH)3+)]DEDDHLIYLEEILV[Orn(CH(NH2)2)]V-OH),Kd,"protein: C-terminal domain of human RAP74, PDB entry 2k7l",0.7 µM (active)
Nc1nc(-c2ccc(C(F)(F)F)cc2)cc(N2CCOCC2)n1,Kd,"protein: Acetylcholine-binding protein AChBP, PDB entry 4qab",0.0002 µM (active)
CC1CCN(c2cc(-c3ccc(C(F)(F)F)cc3)nc(N)n2)CC1,Kd,"protein: Acetylcholine-binding protein AChBP, PDB entry 4qac",0.0004 µM (active)
CCCCCC[C@](C)(NC(=O)[C@H](CC(=O)O)NC(=O)[C@H](CC(C)C)N[C@@H](O)[C@](C)(CCCCCC)N[C@@H](O)CN)C(=O)N[C@@H](CC(C)C)C(=O)N[C@@H](CC(=O)O)C(=O)N[C@@H](CC(C)C)C(=O)N[C@@H](C)C(=O)N[C@@H](CO)C(=O)O (H-[X3]D[X4]LDLAS-OH),Kd,"protein: 14-3-3 protein zeta/delta, PDB entry 4n84",0.51 µM (active)
CCCC[C@@](C)(NC(=O)CNC(=O)[C@@H](N)CCC(N)=O)C(=O)N[C@@H](CC(C)C)C(=O)N[C@@H](CC(=O)O)C(=O)N[C@@](C)(CCCC)C(=O)N[C@@H](CC(C)C)C(=O)N[C@@H](CC(=O)O)C(=O)N[C@@H](CC(C)C)C(=O)N[C@@H](C)C(=O)N[C@@H](CO)C(=O)O (H-QG[X1]LD[X2]LDLAS-OH),Kd,"protein: 14-3-3 protein zeta/delta, PDB entry 4n7y",0.55 µM (active)
c1ccc([C@@H]2Nc3ccccc3-c3nc4ccccc4n32)nc1,Kd,"protein: Retinal rod rhodopsin-sensitive cGMP 3',5'-cyclic phosphodiesterase subunit delta, PDB entry 4jv8",1.42 µM (active)
Cc1cc2nc3c(=O)[nH]c(=O)nc-3n(C[C@H](O)[C@H](O)[C@H](O)CO)c2cc1C,Kd,"protein: putative protease fromBacteroides thetaiotaomicron (ppBat), PDB entry 4d1y",0.074 µM (active)
O=C1N[C@@H](c2cccnc2)c2c(-c3ccccc3)n[nH]c21,Kd,"protein: Gag protein, PDB entry 4j93",20 µM (active)
O=C(O)CCc1ccc2c(c1)OCO2,Kd,"protein: INTEGRASE, PDB entry 4ahr",6500 µM (active)
same,Kd,"protein: Pantothenate synthetase (T2A, E77G mutation), PDB entry 4ef6",1200 µM (active)
O=C(O)c1ccc2c(c1)OCO2,Kd,"protein: Pantothenate synthetase (T2A, E77G mutation), PDB entry 4ddk",5100 µM (active)
O=C1NC(=[N+]2CCCC2)Cc2ccccc21,Kd,"protein: Caspase-6, PDB entry 4n7m",3.4 µM (active)
O=C(Nc1ccc(OC(F)(F)F)cc1)N(Cc1cccc(-c2nccs2)c1)C1CC1,Kd,"protein: High affinity nerve growth factor receptor TrkA, PDB entry 4pmp",0.4 µM (active)
CCc1c(C(=O)Nc2cc(S(=O)(=O)N(CC)CC)ccc2O)[nH]c(C)c1C(C)=O,Kd,"protein: Bromodomain-containing protein 4, BRD4(1), PDB entry 4lyw",237 µM (active)
CCc1c(C(=O)NC)[nH]c(C)c1C(C)=O,Kd,"protein: Bromodomain-containing protein 4, BRD4(1), PDB entry 4lzs",16 µM (active)
CC[C@H](C)[C@H](NC(=O)[C@H](C)NC(=O)[C@@H]1CCCN1C(=O)[C@@H](NC(=O)[C@@H](N)CC(=O)O)[C@@H](C)CC)C(=O)N[C@@H](Cc1ccc(O)cc1)C(=O)N[C@@H](CCCNC(N)N)C(=O)N[C@@H](Cc1ccc(O)cc1)C(=O)NCC(=O)N[C@@H](CC(C)C)C(=O)N[C@@H](CCC(=O)O)C(=O)NCC(=O)N[C@@H](CC(C)C)C(=O)N[C@@H](CC(C)C)C(=O)O (H-DIPAIY[Orn(CH(NH2)2)]YGLEGLL-OH),Kd,"protein: CELL DIVISION PROTEIN FTSA, PUTATIVE, PDB entry 4a2a",45 µM (active)
CC(C)C[C@H](NC(=O)[C@H](CCC(N)=O)NC(=O)CNC(=O)[C@H](CCC(N)=O)NC(=O)[C@@H]1CCCN1C(=O)[C@H](CC(C)C)NC(=O)[C@@H]1CCCN1C(=O)[C@H](CCC(=O)O)NC(=O)[C@@H]1CCCN1C(=O)[C@@H](N)CC(C)C)C(=O)N[C@H](C(=O)N[C@@H](C)C(=O)N[C@@H](Cc1ccc(O)cc1)C(=O)O)[C@@H](C)O,Kd,"protein: HLA class I histocompatibility antigen(HLA-B*3501), PDB entry 1zhk",35.2 µM (active)
same,Kd,"protein: HLA class I histocompatibility antigen(HLA-B*3508), PDB entry 1zhl",9.9 µM (active)
CC[C@H](C)[C@H](NC(=O)[C@H](CCC(=O)O)NC(=O)[C@@H](NC(=O)[C@H](CC(=O)O)NC(=O)CNC(=O)[C@H](Cc1ccc(O[P+](O)(O)O)cc1)NC(=O)[C@H](CC(=O)O)NC(=O)[C@H](CCC(=O)O)NC(=O)[C@@H]1CCCN1C(=O)[C@H](Cc1ccc(O)cc1)NC(=O)[C@@H]1CCCN1C(=O)[C@H](CC(N)=O)NC(=O)[C@@H](N)Cc1ccc(O)cc1)[C@@H](C)CC)C(=O)NCC(=O)O (H-YNPYPED[X1]GDIEIG-OH),Kd,"protein: insulin receptor subunit beta, PDB entry 3bu6",1.3 µM (active)
CC(C)C[C@H](NC(=O)[C@@H](NC(=O)[C@H](C)NC(=O)[C@H](Cc1ccc(O)cc1)NC(=O)[C@H](C)NC(=O)[C@@H]1CCCN1C(=O)[C@@H]1CCCN1C(=O)[C@@H]1CCCN1C(=O)[C@H](C)NC(=O)[C@@H](N)[C@@H](C)O)[C@@H](C)O)C(=O)NCC(=O)O (H-TAPPPAYATLG-OH),Kd,"protein: E3 ubiquitin-protein ligase NEDD4, PDB entry 2m3o",5 µM (active)
